Source: PubChem BioAssay (NCATS)
Records with an inconclusive call do not appear. Values without a mark were called inactive. Activity calls are given as the source filed them. Calls come from the whole dose curve; as a rule, active = well fitted inhibition curve with a large enough effect; inconclusive = small, poorly fitted or top-dose-only effect; inactive = no such curve, though single readings can be large or run the other way.

Test: Counterscreen for APE1 Inhibitors: Fluorescent Dye Displacement Validation Assay (AID 1707)
Conditions: fluorescent dye displacement from DNA; series mostly up to 57.1 µM; activity change, negative = inhibition: at the top concentration
Text: In order to distinguish true inhibitors of DNA-processing enzymes from promiscuous DNA-binding compounds among screening assay hits, we developed a homogeneous and miniaturized assay based on fluorescent dye displacement test as originally described by Tse and Boger (Accounts of Chemical Research (2004) 37: 61-69). The assay is based on the strong enhancement of fluorescence when Thiazole Orange (ThO) binds to double-stranded DNA: conversely, in the presence of a DNA-binding compound, Thiazole Orange is displaced from the DNA and its fluorescence is reduced.
Buffer. 50 mM Tris-HCl (pH7.5) containing 50mM NaCl, 2 mM MgCl2, and 0.01% Tween-20.
Buffer containing 250 nM ThO in columns 3 and 4 as negative control (no dsDNA).
Reaction mixture: 250 nM ThO and 50 nM dsDNA at final concentration dispensed throughout the plate: in columns 1, 2, 5-48. Column 1 is neutral (100% activity).
5''TAMRA- TC ACC FTC GTA CGA CTC
3'' AG TGG GAG CAT GCT GAG
where F denotes tetrahydrofuran.
Control: Pintool transfer of control compound WB64 (W4761, Sigma-Aldrich) to column 2 of all assay plates as a two-fold 16-point dilution in duplicate (concentration range 5.75 uM - 0.175 nM).
Four uL of reaction mixtures were dispensed to 1536-well Greiner black solid bottom plates. Compounds (23 nL) were transferred […] in order to measure the endpoint fluorescence using 480 nm excitation and 540 nm emission fluorescence protocol.

Compound | activity change, negative = inhibition | outcome
Cn1c(=O)c2[nH]cnc2n(C)c1=O | 152% | –
CN1C(=O)CCS(=O)(=O)C1c1ccc(Cl)cc1 (centres undefined) | 5.88% | –
CCCCC/C=C\C/C=C\C/C=C\C/C=C\CCCC(=O)NCC(=O)O | 20.8% | –
CC(C)N(CCC(C(N)=O)(c1ccccc1)c1ccccn1)C(C)C (centres undefined) | – | inactive
CCC1(c2ccc(N)cc2)CCC(=O)NC1=O (centres undefined) | 1.41% | –
O=c1[nH]oc2c1CCNC2 | -6.77% | –
O=P1(N(CCCl)CCCl)NCCCO1 (centres undefined) | 1.6% | –
CC(C)c1cccc(C(C)C)c1O | 1.54% | –
O=C(O)CCCc1ccc(N(CCCl)CCCl)cc1 | 3.73% | –
CC(NC(C)(C)C)C(=O)c1cccc(Cl)c1 (centres undefined) | -0.102% | –
NCCc1ccc(O)cc1 | 0.193% | –
C[C@]12CCC(=O)C=C1CC[C@@H]1[C@@H]2CC[C@]2(C)C(=O)CC[C@@H]12 | -1.33% | –
C=C(C)[C@H]1CN[C@H](C(=O)O)[C@H]1CC(=O)O | -0.911% | –
CC(C)(C)NCC(O)c1ccccc1Cl (centres undefined) | 0.574% | –
